Results from article PMC4336329 (PLoS ONE, 2015).
Screen size: about 310,000 compounds; about 14,000 (4.5%) showed an effect of 50% or more. The effect is printed as a negative number. This is one part of a sample in which strong results are shown more often than they occur.

Biological target: human ether-à-go-go-related gene (hERG) potassium channel (human, UniProt Q12809)
Assay: primary screen, population patch clamp on CHO cells stably expressing hERG; higher = less effect of the substance
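Also: peak tail current of the secondary pulse compared with the same well before compound.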

Sequence of human ether-à-go-go-related gene (hERG) potassium channel (Q12809 whole entry, looked up): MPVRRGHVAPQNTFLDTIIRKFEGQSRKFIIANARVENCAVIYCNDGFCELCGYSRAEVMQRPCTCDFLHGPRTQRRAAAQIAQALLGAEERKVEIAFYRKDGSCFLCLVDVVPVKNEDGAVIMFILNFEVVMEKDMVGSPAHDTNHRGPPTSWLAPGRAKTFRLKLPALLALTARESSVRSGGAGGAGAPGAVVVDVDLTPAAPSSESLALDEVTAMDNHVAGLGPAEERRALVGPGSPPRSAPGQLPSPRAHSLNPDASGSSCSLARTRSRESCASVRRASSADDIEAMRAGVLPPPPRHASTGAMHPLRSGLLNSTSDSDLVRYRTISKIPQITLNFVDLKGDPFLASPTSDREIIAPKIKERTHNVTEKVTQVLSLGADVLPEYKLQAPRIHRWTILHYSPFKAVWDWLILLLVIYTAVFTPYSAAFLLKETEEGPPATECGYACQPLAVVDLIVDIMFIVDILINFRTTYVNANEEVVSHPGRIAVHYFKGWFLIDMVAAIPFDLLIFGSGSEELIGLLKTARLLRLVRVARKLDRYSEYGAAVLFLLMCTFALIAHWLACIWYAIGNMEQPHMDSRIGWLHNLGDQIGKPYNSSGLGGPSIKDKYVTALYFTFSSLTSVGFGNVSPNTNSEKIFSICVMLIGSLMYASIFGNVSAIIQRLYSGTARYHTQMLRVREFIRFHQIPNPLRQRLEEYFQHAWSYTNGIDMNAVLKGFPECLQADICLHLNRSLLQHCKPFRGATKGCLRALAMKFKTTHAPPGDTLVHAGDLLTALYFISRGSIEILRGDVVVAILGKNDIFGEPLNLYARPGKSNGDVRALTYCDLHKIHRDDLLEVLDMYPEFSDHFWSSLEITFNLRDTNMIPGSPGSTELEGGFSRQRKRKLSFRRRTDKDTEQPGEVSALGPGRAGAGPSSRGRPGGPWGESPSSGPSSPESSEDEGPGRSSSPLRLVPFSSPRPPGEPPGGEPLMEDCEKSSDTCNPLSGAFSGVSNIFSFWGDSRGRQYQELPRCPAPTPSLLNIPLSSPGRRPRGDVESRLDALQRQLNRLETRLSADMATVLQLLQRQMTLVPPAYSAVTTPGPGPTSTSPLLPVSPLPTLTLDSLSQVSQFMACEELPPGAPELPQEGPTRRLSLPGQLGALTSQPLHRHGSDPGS

SMILES	hERG current change (%, negative = inhibition) at 10uM
CCN(CC)CC(O)Cn1c(-c2ccccc2Cl)nc2ccccc21 (stereo not drawn)	-25.2%
CCOC(=O)c1ccccc1NC(=O)COC(=O)CN1C(=O)C2CC=CCC2C1=O (stereo not drawn)	-2.8%
O=C(CSCc1ccc([N+](=O)[O-])cc1)Nc1ccccc1C(=O)O	24.7%
CCOC(=O)N1CCC(=NNc2ccnc3cc(Cl)ccc23)CC1	-32.5%
CCCc1[nH]nc2c1C(Cc1ccccc1)C(C#N)=C(N)O2 (stereo not drawn)	0.432%
C/C(=N/NS(=O)(=O)c1ccc(C(C)(C)C)cc1)c1ccc2c(c1)OCO2	-3.17%
CNC(=O)c1ccc(NC(=O)CC2SC(N3CCCC3)=NC2=O)cc1 (stereo not drawn)	-4.89%
CCN(Cc1ccccc1)S(=O)(=O)c1ccc(C(=O)N(CCCN(C)C)c2nc3cc(C)cc(C)c3s2)cc1.Cl	-4.15%
CCOc1ccc(NC(=O)Nc2cc(-c3ccccc3)sc2C(=O)OC)cc1	-4.41%
CCOc1ccccc1NC(=O)CSc1nnc2ccc(-c3cccnc3)nn12	-25.8%
CC(Nc1ccc(Cl)cc1)C(=O)NN (stereo not drawn)	-5.86%
O=C(CN1CCCCC1)NN(Cc1ccccc1)c1ccccc1.O=C(O)C(=O)O	-73.3%
O=C(NC1CCCCC1)c1ccc(S(=O)(=O)N2CCOCC2)cc1	-2.69%
CCOC(=O)C1CCN(S(=O)(=O)c2cccc(-c3cn4cc(C)ccc4n3)c2)CC1	-3.7%
OCCNc1nc(C2CC2)nc2c1nnn2Cc1ccccc1Cl	-0.392%
Clc1ncc(Cn2cccn2)s1	10.5%
COc1c(C)cc(Br)cc1C(=O)Nc1ccc(Cc2ccncc2)cc1	-3.5%
Cc1ccc(NC(=O)CSc2nc(=O)n(CCCN3CCOCC3)c3c2CCCC3)cc1	-45.5%
O=C(CSc1ccccc1)N1CCCC(N2CCN(c3ccc(F)cc3)CC2)C1 (stereo not drawn)	-75.3%
O=C(N/N=C/c1ccoc1)c1ccccc1Br	16.9%
O=C(CSc1nnc(-c2ccccc2)n1-c1ccccc1)c1ccc[nH]1	16.4%
Cc1ccc(CNc2nc(-c3cccnc3)nc3ccccc23)cc1	8.72%
COc1ccc2nc(C)cc(N/N=C/c3cccc(OC)c3O)c2c1	-13%

SMILES	hERG current change (%, negative = inhibition) at 10uM
COc1ccc(NC(=S)NN2C(C)CCCC2C)cc1 (stereo not drawn)	16.6%
Cc1ccc(OCC(O)CN2CCC(Cc3ccccc3)CC2)c(C)c1.Cl (stereo not drawn)	-75.2%
O=C(CSc1nnc(-c2ccncc2)n1-c1ccccc1)Nc1ccc(C(=O)O)cc1	25.5%
Cc1cc(C)n(CCCNC(=O)C2CCC(=O)N(CCc3ccc(Cl)cc3)C2)n1 (stereo not drawn)	-54.7%
CCN(CC)CCN(C(=O)c1ccc2c(c1)CCCC2)c1nc2ccc(C)cc2s1.Cl	10.1%
COc1ccc(C2CC(c3ccccc3)=NN2C(=O)CN2CCN(Cc3ccccc3)CC2)cc1 (stereo not drawn)	-31.2%
CCOC(=O)N1CCN(Cc2nc3cc(NC(=O)CC(C)C)ccc3n2CC)CC1	-8.18%
Cc1[nH]c2ccc(Br)cc2c(=O)c1CN1CCOCC1	-27.2%
COc1ccccc1CNC(=O)c1ccccc1C(=O)NC(CC(C)C)C(=O)NCc1ccccc1OC (stereo not drawn)	10.6%
CCOC(=O)c1cnc(Nc2ccc(OCC)cc2)nc1C	12.6%
CCN(CC)c1ccc(NC(=O)c2cccnc2)c(C)c1	26.9%
Cc1ccccc1Nc1nc(N)nc(CSc2ccc(F)cc2)n1	-50.4%
COc1ccccc1N(C)C(=O)c1cc(S(=O)(=O)N2CCCC2)cn1C	-3.55%
O=C(NCc1cccs1)C1CCN(S(=O)(=O)c2cccc3nsnc23)CC1	-13.1%
COc1ccc(-c2csc(NC(=O)c3c(OC)cccc3OC)n2)cc1	7.77%
O=C(CSc1n[nH]c(=O)n1-c1ccc2c(c1)OCCO2)Nc1ccccc1	13%
CC(CC(=O)N1CCN(S(=O)(=O)c2ccc([N+](=O)[O-])cc2)CC1)c1ccccc1 (stereo not drawn)	-67.8%
C(=C\c1ccccc1)/C=N/Nc1ccc2nncn2n1	-19.7%
COc1ccc(OCC(=O)N/N=C/c2ccncc2)cc1	17.9%
O=C(CSc1nnc(-c2ccccc2Cl)o1)Nc1ccccn1	14.9%
CC(C)Oc1ccc(C(=O)NCC(=O)OCC(=O)N(C)Cc2cccs2)cc1	-15.9%
N#CC(C#N)=Cc1ccc(N2CCOCC2)cc1	-10.7%
COc1ccc(CN(CC(=O)NCCc2ccccc2)C(=O)CCC(=O)Nc2ccccn2)cc1	-27.1%

SMILES	hERG current change (%, negative = inhibition) at 10uM
Cc1cccc(C)c1NC(=O)CNC(=O)C(Cc1ccccc1)NC(=O)c1ccccc1 (stereo not drawn)	13.5%
CS(=O)(=O)NCCSCc1c(F)cccc1Cl	1.87%
Cc1cc(C(=O)N/N=C2/CC(C)CC(C)(C)C2)c(C)o1 (stereo not drawn)	-8.27%
CCOC(=O)c1ccc(-n2c(CN3CCN(CCO)CC3)nc3ccc([N+](=O)[O-])cc3c2=O)cc1	-25.1%
COc1ccc(C2CC(c3ccc(Cl)cc3Cl)Nc3nc(N)nn32)cc1OC (stereo not drawn)	-18.7%
Cn1cc(CN2CCC(CO)(CCCc3ccccc3)CC2)c(-c2ccccc2)n1	-66.3%
COc1cc(NC(C)=O)c2ncccc2c1[N+](=O)[O-]	-5.4%
COc1ccccc1N(C)S(=O)(=O)c1ccc(C(=O)OC(C)C(=O)NCc2ccc3c(c2)OCO3)cc1 (stereo not drawn)	-41.6%
COc1cccc(CNS(=O)(=O)c2ccc(S(=O)(=O)N3CCCC3)cc2)c1	7.51%
Cc1cc(N)n2ncc(-c3cccc(Br)c3)c2n1	-2.75%
COc1ccccc1Cn1c(-c2ccco2)nc2nc3ccccc3nc21	-4.67%
CCCC(c1nnnn1Cc1ccc(F)cc1)N1CCN(CC)CC1 (stereo not drawn)	-53%
COc1ccc(CCNC(=O)c2cc3c(=O)n4ccccc4nc3n(CCN3CCOCC3)c2=N)cc1	-77.8%
COc1ccc(S(=O)(=O)NCC(c2cccnc2)N2CCN(C)CC2)cc1C (stereo not drawn)	-62.9%
COc1ccc(C2C(C(=O)c3cccs3)=C(O)C(=O)N2c2nnc(C)s2)cc1OC (stereo not drawn)	1.32%
CC(NCc1ccc(S(N)(=O)=O)cc1)C(=O)Nc1cccc(Cl)c1 (stereo not drawn)	-8.15%
CCCCC/S(CC1CC1(Cl)Cl)=N\S(=O)(=O)c1ccc(C)cc1 (stereo not drawn)	15.8%
CCOC(=O)CC(N)c1cccc([N+](=O)[O-])c1.Cl (stereo not drawn)	2.9%
O=C1CC(c2ccco2)CC2=C1C=Nc1ccccc1N2 (stereo not drawn)	-24.9%
CCCC(=O)N1CCN(C2=NS(=O)(=O)c3ccccc32)CC1	-3%
CCc1ccc(C(=O)N2CCN(c3ccc(NC(=O)c4cccnc4)cc3)CC2)cc1	-71.3%
O=C(Nc1ccc(F)cc1)C1CCN(c2ncnc3c2nc2n3CCCCC2)CC1	-7.35%
COc1ccc(NS(=O)(=O)c2ccc(NC(=O)Cc3cccs3)cc2)cc1	12.7%

SMILES	hERG current change (%, negative = inhibition) at 10uM
Cc1cc(Nc2ccc([N+](=O)[O-])cc2)c2ccccc2n1	-20%
COc1ccc(CSc2nnnn2C)cc1F	-6.74%
CC(C)c1nc2oc3c(NCC4CCCO4)ncnc3c2c2c1CCC2 (stereo not drawn)	-27.4%
FC(F)(F)c1ccccc1CNCc1ccncc1	4.43%
COc1ccc(C(=O)C2CCCN(Cc3cccc4c3OCO4)C2)cc1OC (stereo not drawn)	-73.8%
Fc1cccc(NC(=S)Nc2ccc(Br)cc2)c1	10.3%
O=CNc1ccccc1	14.6%
O=C(CSc1nc2ccc(N3CCOCC3)cc2c(=O)n1CCc1ccccc1)NCC1CCCO1 (stereo not drawn)	-47%
COc1cc(C(=O)N(C)CCOc2ccccc2)ccc1OCC(=O)Nc1cccc(C(F)(F)F)c1	-14.2%
O=C(NC1CCCC1)C(c1ccncc1)N(C(=O)c1ccco1)c1ccc(Cl)cc1 (stereo not drawn)	-4.59%
CCCCNC(=S)Nc1ccc(Cl)cc1	3.01%
CCOC(=O)C1CCCN(C(=O)c2sc3nc(-c4ccccc4)cn3c2C)C1 (stereo not drawn)	-59.8%
Cc1nc2ccccc2n1CCOc1ccc(F)cc1	-19.8%
CCOC(=O)C1(CCc2ccccc2)CCN(Cc2cccc3cnccc23)CC1	-69.6%
COc1ccc(N2CCN(C(=O)C3CCN(C(=O)c4ccc([N+](=O)[O-])cc4)CC3)CC2)cc1	-69%
COc1ccc(CNCCC(c2ccc(F)cc2)c2ccc(OC(C)C)cc2)cc1OC (stereo not drawn)	-73%
CCn1c(SCc2cccc(C)c2)nnc1-c1ccc(C)cc1	-63.7%
CN(C)S(=O)(=O)Nc1cccc(-c2cn3c(n2)SCC3)c1	11.2%
CCN1CCN(c2cc(C)c3cc(NC(=S)N(CC)CC)ccc3n2)CC1	-43.9%
CN(C)CC(NC(=O)c1cccc(S(=O)(=O)Nc2ccc3c(c2)OCO3)c1)c1ccccc1 (stereo not drawn)	-14.8%
Cc1c(Cl)c([N+](=O)[O-])nn1CC(=O)Nc1ccc2c(c1)OCO2	18.4%
